Laboratory results from PubChem BioAssay (NCATS).
Records with an inconclusive call do not appear. The source made the active and inactive calls. Calls follow the shape of the dose curve; as a rule, active = well fitted curve in the direction sought with a large enough effect; inconclusive = small, poorly fitted or top-dose-only effect, or another doubt; inactive = no such curve, though single readings can be large; an effect the other way counts as inactive or inconclusive.

How the values were obtained:
HEK293 = assay: Cytotoxic Profiling of Annotated Libraries Using Quantitative High-Throughput Screening (AID 1296008); settings: Five cell lines viability, CellTiter-Glo ATP luminescence, 48-72 h; max response: active compounds read low; also: nearly all actives have a fitted effect of over 60% in size
Outline: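 Compounds were pin-transferred onto cells and incubated 48 or 72 hr at 37 degree Celsius, 95% humidity. CellTiter-Glo was added, plates sat 10 min at room temperature, then ATP-coupled luminescence was imaged as the viability read-out.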

C33A = assay: Primary qHTS to identify gynecologic anti-cancer compounds using libraries of approved drugs and bioactive compounds (AID 1345084); settings: Gynecologic cancer cell panel viability, ATPlite luminescence, 48 h; series mostly up to 57.5 µM; also: nearly all actives have a fitted effect of over 55% in size; as to activity change, negative = cytotoxicity: % is scaled to controls: 0 for no effect and ±100 for the full control effect
Outline: (§1)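 Cell viability after 48 h drug treatment, ATPlite luminescence readout; five doses.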

CASKI = assay: as above; settings: Gynecologic cancer cell panel viability, ATPlite luminescence, 48 h; series mostly up to 57.5 µM
Outline: as §1

Es-2 = assay: as above; settings: Gynecologic cancer cell panel viability, ATPlite luminescence, 48 h; series mostly up to 57.5 µM
Outline: as §1

HeLa = assay: as above; settings: Gynecologic cancer cell panel viability, ATPlite luminescence, 48 h; series mostly up to 57.5 µM
Outline: as §1

JEG-3 = assay: as above; settings: Gynecologic cancer cell panel viability, ATPlite luminescence, 48 h; series mostly up to 57.5 µM
Outline: as §1

OV90 = assay: as above; settings: Gynecologic cancer cell panel viability, ATPlite luminescence, 48 h; series mostly up to 57.5 µM
Outline: as §1

CAOV3 = assay: as above; settings: Gynecologic cancer cell panel viability, ATPlite luminescence, 48 h; series mostly up to 57.5 µM
Outline: as §1

Hek293T = assay: as above; settings: Gynecologic cancer cell panel viability, ATPlite luminescence, 48 h, control line for the selectivity index; series mostly up to 57.5 µM
Outline: as §1
Potency is read from the fitted curve at half-maximal effect.

COc1cc2c(cc1OC)CN(C(=O)/C=C/c1c(-c3ccccc3)n(C)c3ncccc13)CC2
inactive: Potency (C33A) | Potency (CASKI) | Potency (Es-2) | Potency (HeLa) | Potency (JEG-3) | Potency (OV90)
active: Potency (HEK293) 7.31 µM

Cn1sc(=O)n(Cc2ccccc2)c1=O
active: Potency (HEK293) 6.51 µM
inactive: Potency (C33A) | Potency (CASKI) | Potency (Es-2) | Potency (HeLa) | Potency (OV90)

C/C=C(/C)C(=O)O[C@H]1[C@H](OC(=O)/C(C)=C\C)[C@@]23C(CC1(C)C)[C@]1(CCC4[C@@]5(C)CC[C@H](O[C@@H]6O[C@H](C(=O)O)[C@@H](O)[C@H](O[C@@H]7O[C@H](CO)[C@H](O)[C@H](O)[C@H]7O[C@@H]7O[C@@H](C)[C@H](O)[C@@H](O)[C@H]7O[C@@H]7OC[C@@H](O)[C@H](O)[C@H]7O)[C@H]6O[C@@H]6O[C@H](CO)[C@H](O)[C@H](O)[C@H]6O)C(C)(C)C5CC[C@@]4(C)[C@]1(C)C[C@H]2O)O[C@H]3O (stereo partly drawn)
active: Potency (HEK293) 1.74 µM
inactive: activity change, negative = cytotoxicity (C33A) -26.4% [at 6.55 µM] | activity change, negative = cytotoxicity (CASKI) -8.52% [at 6.55 µM] | activity change, negative = cytotoxicity (Es-2) 0.581% [at 6.55 µM] | activity change, negative = cytotoxicity (HeLa) 16.8% [at 6.55 µM]

N#Cc1ccc2ncnc(NCCc3ccccc3)c2c1
inactive: Potency (C33A) | Potency (CAOV3) | Potency (CASKI) | Potency (Es-2) | Potency (HeLa) | Potency (JEG-3) | Potency (OV90)
active: Potency (HEK293) 18.4 µM

C=C1CC(=O)C2OC2(C)CC2OC(=O)C(=C)C2C(O)C1OC(=O)/C(C)=C\C (stereo not drawn)
inactive: Potency (C33A) | Potency (CAOV3) | Potency (CASKI) | Potency (HeLa) | Potency (JEG-3) | Potency (OV90)
active: Potency (HEK293) 6.4 µM

COc1ccc(CNc2nc(N(CCO)CCO)nc3c2ncn3C(C)C)cc1
active: Potency (HEK293) 4.61 µM | Potency (Es-2) 22.4 µM
inactive: Potency (CAOV3)

CCC(CC)C(c1ccc(Nc2nc3ccccc3s2)cc1)n1cncn1 (stereo not drawn)
active: Potency (HEK293) 10.3 µM | Potency (C33A) 25.1 µM | Potency (CAOV3) 28.2 µM | Potency (HeLa) 35.5 µM | Potency (JEG-3) 31.6 µM | Potency (OV90) 31.6 µM

CCCc1cc(C)[nH]c(=O)c1CNC(=O)c1cc(-c2ccc(N3CCN(C(C)C)CC3)nc2)cc2c1cnn2C(C)C
inactive: Potency (C33A) | Potency (CASKI) | Potency (Es-2) | Potency (HeLa) | Potency (Hek293T)
active: Potency (HEK293) 11.6 µM

O=C(NC1(c2ccccc2)CC1)c1c(CN2CCC(N3CCCCC3)CC2)c(-c2cccc(C(F)(F)F)c2)nc2cc(Br)ccc12
active: Potency (HEK293) 14.6 µM | Potency (OV90) 17.8 µM
inactive: Potency (C33A) | Potency (CASKI) | Potency (Es-2) | Potency (HeLa) | Potency (JEG-3)

Cn1ncc(Cl)c1-c1cc(C(=O)N[C@H](CN)Cc2cccc(F)c2)sc1Cl
inactive: Potency (CAOV3)
active: Potency (HEK293) 1.3 µM | Potency (C33A) 11.2 µM | Potency (Hek293T) 2.82 µM

O=C(Nc1ccc2[nH]nc(-c3ccncc3)c2c1)[C@@H]1CCN(CC(=O)N2CCN(c3ccc(-c4ncccn4)cc3)CC2)C1
inactive: Potency (C33A) | Potency (CAOV3) | Potency (CASKI) | Potency (Hek293T) | Potency (JEG-3)
active: Potency (HEK293) 10.3 µM

CC[C@@H](C)[C@@H]1OC2(C=C[C@H]1C)C[C@@H]1C[C@H](C/C=C(\C)[C@H](O[C@H]3C[C@H](OC)[C@H](O[C@H]4C[C@H](OC)[C@H](NC(C)=O)[C@H](C)O4)[C@H](C)O3)[C@H](C)/C=C/C=C3\CO[C@H]4[C@H](O)C(C)=C[C@@H](C(=O)O1)[C@@]34O)O2 (stereo partly drawn)
inactive: Potency (C33A) | Potency (CAOV3) | Potency (CASKI) | Potency (Es-2) | Potency (OV90)
active: Potency (HEK293) 3.21 µM

Cc1cc(N2CCN(C(=O)Oc3ccc(-c4ccccc4)cn3)CC2)c2ccccc2n1
inactive: Potency (CAOV3) | Potency (HeLa)
active: Potency (HEK293) 8.2 µM

Cc1cc(N2CCOCC2)ccc1Nc1nc(NC2CCCCC2)c2[nH]cnc2n1
active: Potency (HEK293) 0.326 µM
inactive: Potency (C33A) | Potency (CASKI) | Potency (Es-2) | Potency (HeLa) | Potency (Hek293T) | Potency (JEG-3) | Potency (OV90)

C=CC(=O)N1CCN(C(=O)CNc2cc(-c3ccccc3Cl)c(Cl)cc2OC)CC1
active: Potency (HEK293) 18.4 µM
inactive: Potency (C33A) | Potency (CASKI) | Potency (Es-2) | Potency (HeLa) | Potency (Hek293T) | Potency (JEG-3) | Potency (OV90)

CCC(C(C)O)n1ncn(-c2ccc(N3CCN(c4ccc(OCC5COC(Cn6cncn6)(c6ccc(F)cc6F)C5)cc4)CC3)cc2)c1=O (stereo not drawn)
inactive: Potency (C33A) | Potency (CAOV3) | Potency (CASKI) | Potency (Es-2) | Potency (HeLa) | Potency (JEG-3) | Potency (OV90)
active: Potency (HEK293) 5.8 µM

COc1cc2c(NC3CCN(C(C)C)CC3)nc(N3CCC(F)(F)CC3)nc2cc1OCCCN1CCCC1
active: Potency (HEK293) 8.2 µM | Potency (CAOV3) 8.91 µM | Potency (CASKI) 31.6 µM | Potency (JEG-3) 22.4 µM | Potency (OV90) 11.2 µM

C=C1CC2[C@@]3(C)C=CC(=O)C(C)(C)C3=C(O)C(=O)[C@@]2(C)C2(C(=O)OC)C(=O)C(C)OC(=O)[C@@]12C (stereo partly drawn)
inactive: Potency (C33A) | Potency (CAOV3) | Potency (CASKI) | Potency (Es-2) | Potency (JEG-3)
active: Potency (HEK293) 7.96 µM

CCCCCCCCC(=O)N[C@H](CN1CCCC1)[C@H](O)c1ccc2c(c1)OCCO2
active: Potency (HEK293) 7.31 µM
inactive: Potency (C33A) | Potency (CASKI) | Potency (Es-2) | Potency (HeLa) | Potency (JEG-3)

Nc1cccc(CNC(=O)c2ccc(Oc3ccc(OCc4cccc(F)c4)cc3)nc2)c1
inactive: Potency (C33A) | Potency (CASKI) | Potency (Es-2) | Potency (HeLa) | Potency (Hek293T) | Potency (JEG-3) | Potency (OV90)
active: Potency (HEK293) 11.6 µM

Cn1ncc(Cl)c1-c1cc(C(=O)NC(CN)Cc2ccc(F)c(F)c2)oc1Cl (stereo not drawn)
inactive: Potency (Es-2) | Potency (HeLa)
active: Potency (HEK293) 0.231 µM | Potency (C33A) 3.16 µM | Potency (Hek293T) 0.794 µM
